Experimental data reported in PubChem BioAssay AID605 (National Center for Advancing Translational Sciences (NCATS), 2007).
Hit rate of the full screen: of about 71,000 compounds, about 35 (0.05%) were called active. Calls come from the whole dose curve; as a rule, active = well fitted curve in the direction sought with a large enough effect; inconclusive = small, poorly fitted or top-dose-only effect, or effect the other way; inactive = flat fitted curve, though single readings scatter. These entries were drawn from the full list.

Each compound was assayed against tRNA threonylcarbamoyladenosine biosynthesis protein TsaE (Escherichia coli (strain K12)) (UniProt P0AF67) (assay: qHTS Assay for Inhibitors of YjeE). Details: purified YjeE enzyme, qHTS inhibition assay.
Method: NIH Molecular Libraries Screening Centers Network [MLSCN]
NIH Chemical Genomics Center [NCGC]
Assay Provider: Eric Brown, McMaster University
YjeE is an essential E.coli protein of unknown function that binds adenosine diphosphate (ADP). A complex of YjeE and BODIPY Texas Red-labeled ADP probe (Invitrogen, catalog number A22359) is incubated with library members. Inhibitors of YjeE-ADP binding are detected by a decrease in the fluorescence polarization (FP) of the fluorophore. Purified YjeE was supplied by Chand Mangat and Eric Brown, McMaster University.
NCGC Assay Protocol Summary:
2 uM probe/10 uM YjeE in columns 1, 2, 5-48. Titration of ADP control (from 40 mM, then 1:2) pin-transferred to top half of column 2. Column 1 and bottom half of column 2 are neutral.
Two and a half uL of reagents were dispensed to 1536-well Greiner black plates. Compounds and controls (20 nL) were transferred via Kalypsys PinTool. The plates were incubated for 15 min at room temperature, and then read on ViewLux (Perkin-Elmer) High-throughput CCD imager using BODIPY polarization filter set and 30 seconds exposure time. During dispense, reagent bottle was kept submerged into 4 deg C water bath and all liquid lines were covered with aluminum foil to minimize probe and protein degradation.
Keywords: NIH Roadmap, MLSCN, MLI, MLSMR, qHTS, NCGC, YjeE

outcome, inactive:
Cc1ccc(O)c(NC(=O)COc2cc(C)ccc2C)c1
COc1ccc(-c2nc3cnc(N(C)C)nc3n(Cc3cccs3)c2=O)cc1
O=C(Cl)c1ccc([N+](=O)[O-])cc1
Cc1cc(C)cc(N)c1
CCOC(=O)N1CCN(C(=O)C2CC(c3ccc(F)cc3)=NO2)CC1 (stereo unspecified)
Cc1ccc2c(c1)N(CC(=O)N1CCCc3ccccc31)C(=O)C(C)O2 (stereo unspecified)
CCOc1cccc(/C(O)=C2/C(=O)C(=O)N(CCOC)C2c2ccncc2)c1 (stereo unspecified)
CC1CC(C)CN(CC(=O)Nc2ccc(S(N)(=O)=O)cc2)C1 (stereo unspecified)
CN(c1ccc(C(=O)N2CCc3ccccc3C2)cc1)S(C)(=O)=O
COc1ccccc1N1CCN(C(=O)c2cc3c(-c4ccc(Cl)cc4)nn(C)c3s2)CC1
Cn1c(CC(=O)Nc2ccccc2)nnc1SCC(=O)c1ccccc1
Cc1nnc(NC2=NCCCCC2)o1
Cn1cc(-c2nc3cnc(N4CCNCC4)nc3n(CCc3ccccc3)c2=O)c2ccccc21
COc1cccc(Nc2ncc3ncc(=O)n(C4CC4)c3n2)c1
CNC(=O)C1(C)C=CC2(CCCCC2)N1C(C)=O (stereo unspecified)
COc1ccccc1CNc1ncnc2ccc(-c3ccc4c(c3)OCO4)cc12
COC(=O)[C@@]1(Cc2ccc(OC)cc2)[C@H]2c3cc(C(=O)N4CCCC4)n(Cc4ccc(OC(F)(F)F)cc4)c3C[C@H]2CN1C(=O)c1ccccc1
O=C(O)c1cccc(S(=O)(=O)NCCO)c1
COc1ccc(N)c(C)c1
O=C(Cn1ccc(=O)[nH]c1=O)Nc1ccc(C(=O)O)c(O)c1
COc1ccc(CC(=O)Nc2c3c(nn2-c2cccc(Cl)c2)CS(=O)C3)cc1 (stereo unspecified)
COCCCN1C(=O)C(=O)/C(=C(/O)c2ccc3c(c2)CC(C)O3)C1c1cccnc1 (stereo unspecified)
Cn1cc(-c2nc3cncnc3n(-c3ccccc3)c2=O)c2ccccc21
Cc1cc(Cl)c(S(=O)(=O)NCCC(=O)O)cc1OCC(N)=O
Cc1ccnc(SCCn2c(Br)nc3c2c(=O)[nH]c(=O)n3C)n1
CC(=NCc1ccc2c(c1)OCO2)C1=C(O)c2ccccc2C1=O
Cc1ccc2c(c1)sc1ncc(NC(=O)c3ccccc3)c(=O)n12
CCCCOc1ccc(Cl)cc1CSc1nncn1N
CCN(Cc1cc2cc(C)ccc2[nH]c1=O)S(=O)(=O)c1ccccc1
CSCC[C@H](NC(=O)NCCc1ccc(F)cc1)C(=O)O
O=C(Cn1cc2c(n1)CCCCC2)NCCN1CCOCC1
CC(=O)Nc1ccc(NC(=O)CN2CCCC(C)C2)c(Cl)c1 (stereo unspecified)
COCCn1c(=O)c(-c2cccc(F)c2)nc2cncnc21
Oc1cc2c(cc1O)CN(C(=S)NCCc1ccc(Cl)cc1)CCC2
CN=C(NC#N)NCCSCc1nc[nH]c1C
COC(=O)c1nc(NC(=O)c2ccc(Cl)cc2)n[nH]1
NC(=O)CCCC1=NS(=O)(=O)c2ccccc2N1
COC(=O)c1c(NC(=O)CSc2nncs2)sc2c1CCCCC2
CC(=O)N(CC1CCCO1)C1(C(=O)NC2CCCC2)CCCCC1 (stereo unspecified)
COc1ccc2[nH]cc(CCNc3nc(-c4cccc(NS(C)(=O)=O)c4)nc4ccccc34)c2c1
CCCCCN(C(=O)NC(=O)Nc1ccccc1OC)S(C)(=O)=O
Oc1ccc(O)c2c(O)cccc12
Cc1ccc(S(=O)(=O)NC(=O)N2CCCC(C)(C)C2)cc1
C=CCOC(=O)COCCC(C)C
CCC1=C/C(=C\c2ccc3c(c2)OCO3)C(=O)S1
COC(=O)N1CCC[C@@]2(CCN(C(=O)NC(C)C)C2)C1
O=S(=O)(NCc1ccccc1Cl)c1cnc[nH]1
CCCCn1c(SCC(=O)N2CCC(C(=O)OCC)CC2)nc2cc(S(N)(=O)=O)ccc21
CCCC(Cl)CCCC(Cl)CCC(Cl)CCC(Cl)CCC(Cl)CCCC(Cl)CCC (stereo unspecified)
Nc1ccccc1N
N[C@@H](C(=O)O)c1ccc(P(=O)(O)O)cc1
CC(=O)OC(C(=O)NCCc1ccccc1)c1cccnc1 (stereo unspecified)
COCc1[nH]nc2c1C(C1C=CCCC1)C(C#N)=C(N)O2 (stereo unspecified)
O=C(c1csnn1)N1CCC[C@@]2(CCN(Cc3nccs3)C2)C1
COc1cc(Cl)c(C)cc1NC(=O)CSc1nnc(-c2ccco2)n1CC(C)C
O=C(Nc1cccc(F)c1)N1CC2(CCN(C(=O)c3csnn3)CC2)C1
Cc1cccc(CNc2cc(-c3ccccc3Cl)ncn2)c1
COC(=O)[C@@H]1[C@H]2C[C@H]3c4[nH]c5cc(OC)ccc5c4CCN3C[C@@H]2C[C@@H](OC(=O)c2cc(OC)c(OC)c(OC)c2)[C@@H]1OC
CCOc1ccccc1NC(=O)C1CCN(S(=O)(=O)c2c(C)nn(C)c2C)CC1
C=CCN1C(=O)C(O)(CC(=O)c2ccc(Cl)cc2)c2ccccc21 (stereo unspecified)
CS(=O)(=O)N1CCCC(C(=O)N2CCOCC2)C1 (stereo unspecified)
Clc1ccccc1-c1cc(NCCN2CCOCC2)ncn1
CCc1cc2c(=O)c(-c3ccon3)c(N)oc2cc1OC
CCn1c(SCC(=O)Nc2cc(C)ccc2C)nnc1-c1cnccn1
CC1=C(C(=O)OCc2ccccc2)C(c2ccc(C(F)(F)F)cc2)NC(=O)N1CCCCCC(=O)O (stereo unspecified)
COC(=O)[C@@]1(C)C=C[C@@H](Cc2ccccc2)N1C(C)=O
O=C(Cn1cc(C(=O)c2cccs2)c2ccccc21)NCc1cccs1
O=C(c1cnccn1)N1CCC[C@@]2(CCN(Cc3ccncc3)C2)C1
COC(=O)CCCCCN1C(=O)NC(c2ccc(-c3ccccc3)cc2)C(C(=O)OCc2ccccc2)=C1C (stereo unspecified)
Cc1ccc(Br)cc1
O=C1CC(N2CCN(C(c3ccccc3)c3ccccc3)CC2)C(=O)N1 (stereo unspecified)
CCOc1ccc(C(=O)N(Cc2ccc(N(C)C)cc2)C2CCS(=O)(=O)C2)cc1 (stereo unspecified)
C/C(=C\C(=O)c1ccccc1)Nc1cccc(O)c1
Cc1cc2nc3c(=O)[nH]c(=O)nc-3n(C[C@H](O)[C@H](O)[C@H](O)CO)c2cc1C
O=C(O)c1ccc(C(=O)c2ccccc2C(=O)O)cc1C(=O)O
Cc1ccc(-c2c3c(=O)n(C)c(=O)n(C)c3cn2-n2cnnc2)cc1
C=CC(=O)OCCOCCOCCOCCOC(=O)C=C
CCOc1ccc2c(c1)cc(CN(C(=O)CC)C1CCCCC1)c1nnnn12
Cc1nc2cnc(N3CCNCC3)nc2n(Cc2ccc(F)cc2)c1=O
COc1ccc2c(=O)cc(-c3ccccc3)oc2c1O
C=CCn1c(SCc2csc(C)n2)nc2scc(-c3ccc(C)o3)c2c1=O
C=CC(=C)CCC=C(C)C
Cc1ccc(NC(=O)N2CCC(C(=O)NCc3ccc(F)cc3)CC2)cc1
O=C(NCc1ccccc1)[C@H]1C[C@@H]1[C@H](NP(=O)(c1ccccc1)c1ccccc1)c1ccccc1
O=C1C(c2[nH]c3ccccc3c2O)=Nc2ccccc21
COc1c(C)c2c(c(O)c1C/C=C(\C)CCC(=O)O)C(=O)OC2
Fc1ccc2nc(-c3ccccc3)nc(SCc3nnc(-c4ccccc4)o3)c2c1
Cc1cc(Cl)ccc1OCC(=O)Oc1c(Cl)c(Cl)c(Cl)c(Cl)c1Cl
CCN(CC)CCCCn1c(-c2ccccc2)nc2c(N3CCOCC3)nc(C)nc21
CCNC(=O)CCc1nc(-c2ccc(C(C)(C)C)cc2)no1
c1cncc(CNc2ccnc(-c3ccc4c(c3)OCO4)n2)c1
Cc1cc(C)c2c(c1)c(C)cc1nnc(SCC(=O)NCc3ccco3)n12
Cc1ccc(-c2noc(-c3ccccc3C(=O)NCC3CCCO3)n2)cc1 (stereo unspecified)
c1ccc2c(c1)-c1ccccc1C2N1CC2CCC(CC2)C1
CCC(=O)Nc1ccc(C(=O)Nc2ccc3c(c2)C(=O)N(CC2CCCO2)C3=O)cc1 (stereo unspecified)
CSCC[C@H](NC(=O)NCc1cccs1)C(=O)O
Cc1cccn2c(=O)c3cc(C(=O)N4COCC4(C)C)n(C)c3nc12
CCC[C@@H]1C[C@@]1(CCC)[C@@H](NC(=O)c1ccccc1)c1ccc(C(=O)OC)cc1
Cc1nc(CNS(=O)(=O)c2ccc(Oc3ccccc3)cc2)cs1
O=C(c1csnn1)N1CCC2(CCN(Cc3nccs3)CC2)CC1
CC1(C)CCCC2=C1CC1C(=O)N(c3ccccc3)C(=O)C1C2 (stereo unspecified)
COc1ccc(-c2cc(C(=O)NC(C(=O)O)C(C)C)c(C)o2)cc1OC (stereo unspecified)
Cc1ccc(-c2nnn(CC(=O)N(CCO)C(C(=O)NC(C)(C)C)c3ccncc3)n2)cc1 (stereo unspecified)
Cc1ccc(NC(=O)CCNS(=O)(=O)c2ccc3c(c2)oc(=O)n3C)cc1C
CCC/C=C(\CCC)C(NC(=O)Cc1ccccc1)c1ccc(C(=O)OC)cc1 (stereo unspecified)
O=C1CC(c2cccc(Br)c2)C2=C(CCCC2=O)N1 (stereo unspecified)
COc1ccc(-c2nc3cnc(Oc4ccccc4)nc3n(Cc3cccs3)c2=O)cc1
Oc1c(CN2CCOCC2)ccc(CN2CCOCC2)c1O
CC(=O)CSc1nnc(CSc2ncccn2)n1C1CCCCC1
CCN1CCN(C(=O)CN(C)S(=O)(=O)c2ccc(OC)cc2)CC1
CCOc1ccc(S(=O)(=O)n2ccnc2)c2ccccc12
